NIH3T3 tox: Cytotoxic Profiling in NIH 3T3 Cell Line of Diverse Libraries Using Quantitative High-Throughput Screening | NIH 3T3 viability, CellTiter-Glo ATP luminescence, 48-72 h | 94,000 tested, 4.3% active | Potency, µM (titrated, usually from 96.7 µM), for the others: at the top dose activity change, negative = cytotoxicity, actives largely listed as inhibitors; also: nearly all actives have a fitted effect of over 55% in size
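Viability of NIH 3T3 cells after 48 or 72 hr compound treatment at 37 °C was assessed by CellTiter-Glo, with luminescence imaged following a 10 min room-temperature step.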
Luciferase inh: Firefly luciferase inhibition profiling of diverse chemical library using quantitative high-throughput screening; Luciferin 4-monooxygenase (Photinus pyralis), P08659; purified P. pyralis luciferase, luminescence, biochemical; Potency, µM (titrated, usually from 115 µM), usual class: inhibitors; 76,000 tested, 2.5% active; AID 1347043, 2019; also: nearly all actives have a fitted effect of over 65% in size
Target sequence (P08659 whole entry, looked up): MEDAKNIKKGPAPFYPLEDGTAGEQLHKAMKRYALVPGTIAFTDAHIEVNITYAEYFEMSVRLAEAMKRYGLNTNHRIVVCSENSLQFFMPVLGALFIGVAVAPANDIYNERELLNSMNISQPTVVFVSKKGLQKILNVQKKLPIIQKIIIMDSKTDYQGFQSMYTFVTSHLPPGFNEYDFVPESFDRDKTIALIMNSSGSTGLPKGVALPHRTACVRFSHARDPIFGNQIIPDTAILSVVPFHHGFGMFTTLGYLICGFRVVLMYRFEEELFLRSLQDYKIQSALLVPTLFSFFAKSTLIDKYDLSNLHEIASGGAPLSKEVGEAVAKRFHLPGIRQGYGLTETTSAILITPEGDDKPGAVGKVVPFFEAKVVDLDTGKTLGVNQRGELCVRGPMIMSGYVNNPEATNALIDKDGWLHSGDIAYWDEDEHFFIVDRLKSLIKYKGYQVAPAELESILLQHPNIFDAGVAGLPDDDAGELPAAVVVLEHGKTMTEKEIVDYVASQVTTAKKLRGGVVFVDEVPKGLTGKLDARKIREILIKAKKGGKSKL
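Purified P. pyralis luciferase (10nM final) in 50mM Tris acetate pH 7.5, 10mM Mg acetate, 0.01% Tween-20, 0.05% BSA with 10uM D-luciferin and 10uM ATP. Compounds titrated qHTS. Luminescence imaged on CCD.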
NPR1 antag: Natriuretic polypeptide receptor (hNpr1) antagonism - Primary qHTS. HEK293 hNpr1 GloSensor cGMP, ANP-stimulated luminescence. Atrial natriuretic peptide receptor 1 (Homo sapiens), P16066. Potency, µM (titrated, usually from 46.3 µM), without a hit: top-dose activity change, negative = inhibition, most hits filed as inhibitors. AID 1347048, 2019. 76,000 tested, 1.6% active; calls by dose curve; also: nearly all actives have a fitted effect of over 60% in size
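HEK293 cells stably expressing human Npr1 and cGMP GloSensor pGS-40F, loaded 2 h with 2% GloSensor reagent, given compound 30 min at room temperature. Luminescence read before and 20 min after 0.1 nM hNppA.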
GPT2 inhibitor: Primary qHTS assay for inhibitors of Glutamate pyruvate transaminase 2 (GPT2); Recombinant GPT2, coupled pyruvate oxidase/HRP Amplex Red fluorescence; 100,000 tested, 0.25% active; Potency, µM (doses to about 57.7 µM), for inactives: at the top dose activity change, negative = inhibition, actives largely listed as inhibitors; AID 1671188, 2021; also: nearly all actives have a fitted effect of over 60% in size
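Fluorescence of coupled pyruvate oxidase/HRP/Amplex Red system (50uM Amplex, 30 min, dark) reports pyruvate formed by GPT2. Enzyme reaction: 10ng/uL GPT2, 2mM L-alanine, 250uM a-KG, 30 min room temperature, pH 7.5; 50uM AOA control.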
HEK cytotox: Cytotoxic Profiling in HEK 293 Cell Line of Diverse Libraries Using Quantitative High-Throughput Screening | AID 1345083, 2018 | Potency, µM (highest dose often 115 µM), for inactives: top-dose activity change, negative = cytotoxicity, most hits filed as inhibitors | HEK 293 viability, ATP luminescence (CellTiter-Glo), 48-72 h | 94,000 tested, 6.6% active; also: nearly all actives have a fitted effect of over 60% in size
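Cells seeded first (HEK 293, 250 cells/well), then compound added by pintool. Incubation ran 48 or 72 hr at 37 degree Celsius. CellTiter-Glo was added and luminescence imaged after 10 min at room temperature.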
* hit, by the source's call; i = inactive; ? = inconclusive; · = no result given; ! = a repeat was not active; [ ] = remark or other dose. Hits are enriched below; roughly 10% of the tested compounds scored in any of these assays. Unless noted, calls follow the shape of the dose curve; as a rule, active = well fitted curve in the direction sought with a large enough effect; inconclusive = small, poorly fitted or top-dose-only effect, or another doubt; inactive = no such curve, though single readings can be large; an effect the other way counts as inactive or inconclusive. % is scaled to controls: 0 for no effect and ±100 for the full control effect; potency is read from the fitted curve at half-maximal effect.

SMILES | NIH3T3 tox | Luciferase inh | NPR1 antag | GPT2 inhibitor | HEK cytotox
CCC1Oc2ccc(NC(=O)Cc3ccc(F)cc3)cc2CN(Cc2ccccc2F)C1=O (centres undefined) | ? | i | -15.4% | i | 44.7µM*
O=C1c2cc(N3CCOCC3)nc(-c3ccccc3)c2CN1Cc1ccccc1 | 31.6µM* | i | ? | 2.8%[88.5 µM] | 50.1µM*
O=C(NC1CCCN(c2ccc3nnc(-c4ccccc4)n3n2)C1)c1ccc(Cl)nc1 (centres undefined) | ? | · | · | · | 28.2µM*
Cc1cc(C(=O)N[C@H]2[C@H](O)[C@H](O)C[C@@H]2c2ccc(N3CCOCC3)nc2)n(C)n1 | -10.3%[174 µM] | ? | 5.0%[70.6 µM] | -32.5%[88.5 µM] | i
Cc1ccc(C(=O)NC2CCN(c3cc(-c4ccccc4)[nH]n3)CC2)cc1F | 35.5µM* | i | -14.4% | -0.6% | ?
CC(C)n1c(CNC(=O)C2CC(=O)N(C3CCCC3)C2)nc2ccccc21 (centres undefined) | ? | i | 8.8% | 3.2%[11.5 µM] | ?
Cc1ccc(-n2nc(C)c([C@@H]3C=C[C@@H](NC(=O)c4cccs4)C3)c2C)cc1Cl | ? | 25.1µM* | -23.8%[70.6 µM] | 2.3%[88.5 µM] | ?
CN(C)CCNC(=O)C1(C)CN(Cc2ccccc2)Cc2ccc(Nc3ccccc3)nc21 (centres undefined) | 15.8µM* | i | 0.5% | -3.9% | 28.2µM*
Cc1ccccc1-c1cccc(CN2CCOC(CCN)C2)c1 (centres undefined) | 20µM* | i | -7.0% | ? | ?
NCc1ccc(-c2cccc(C(F)(F)F)c2)cc1 | 31.6µM* | · | · | -9.5%[88.5 µM] | 31.6µM*
NCc1cccc(-c2ccc(O)cc2)c1 | -20.6%[138 µM] | · | · | ? | -16.0%[172 µM]
O=C(NCc1ccc(Cl)cc1)c1cc2n(n1)CC(c1ccc(Cl)cc1)OC2 (centres undefined) | 35.5µM* | i | ? | 3.6% | ?
CN1CCC2(CC1)CN(C(=O)c1cncc(Br)c1)Cc1ccccc1O2 | -19.4% | i | -8.2% | i | -15.5%
O=C(Cn1cccn1)N1C[C@@H](COCC2CC2)[C@H](c2ccccn2)C1 | 0.6% | i | 1.8% | i | 1.0%
CCN1c2cc(C(=O)Nc3ccc(C(N)=O)cc3)ccc2C(=O)N2CCCCCC21 (centres undefined) | ? | i | -2.1% | -7.2% | ?
CC(C)(C)c1ccc(C(=O)CCCCl)cc1 | · | · | · | i | ·
COC(=O)[C@@H]1Cc2ncn(Cc3ccc(Cl)cc3)c2CN1C(=O)c1ccc(C#N)cc1 | ? | i | 3.9%[70.6 µM] | -6.1%[88.5 µM] | -9.3%[172 µM]
CCOc1ccccc1NC(=O)c1cc2c(N3CCSCC3)nc(C)cn2n1 | ? | i | -4.1% | -3.6% | 35.5µM*
COc1ccc(Nc2ccc3c(n2)CN(Cc2ccccc2C)C(=O)CO3)cc1 | 79.4µM* | i | ? | -17.8%[88.5 µM] | 89.1µM*
COc1ccc(C(=O)Nc2ccc3c(c2)CN(Cc2ccc(OC)cc2OC)C(=O)C(C)O3)cc1 (centres undefined) | -27.1% | i | -24.3% | -5.0% | ?
COc1ccc(C(=O)N2CCC3(CC2)C(=NC2CCCCC2)NC(=O)N3c2cc(F)cc(F)c2)cc1 | 31.6µM* | · | · | -2.9% | i
CCc1cccc(NC(=O)N2CCCC(c3noc(COc4ccccc4)n3)C2)c1 (centres undefined) | 31.6µM* | i | ? | -3.5% | ?
Cc1noc2c(N(C)C)cc(-c3cccc(C(F)(F)F)c3)nc12 | ? | i | -23.9%[70.6 µM] | 1.3%[88.5 µM] | -12.9%[172 µM]
O=C(Cc1cccc(Cl)c1)N1CCC(C(=O)N2CCC(N3Cc4ccccc4C3=O)CC2)CC1 | ? | · | · | 1.6% | 50.1µM*
Cc1ccc(-c2ccccc2CN2CCN([S+](=O)([O-])c3ccccc3)CC2)cc1Cl | ? | · | · | -13.1% | ?
SMILES | NIH3T3 tox | Luciferase inh | NPR1 antag | GPT2 inhibitor | HEK cytotox
O=C(NC[C@H](O)CO)c1ccncc1Nc1ccc(I)cc1F | · | · | · | i | ·
CC(C)(C)c1ccc(-c2cc(C[C@H]3CNCC[C@H]3CC(=O)N3CCN(c4ccccn4)CC3)no2)cc1 | ? | i | 4.6% | -0.1% | ?
CCCNC(=O)CN1CCCc2nc(-c3ccccc3)ncc2C1=O | -14.0% | · | · | 4.2% | -7.6%
Cc1ccc2nc(C3CCCN(Cc4ccccc4)C3)[nH]c(=O)c2c1 (centres undefined) | ? | i | 2.8%[70.6 µM] | -1.8% | 63.1µM*!
COc1ccc(-c2nccc3c(=O)cc(N4CCOCC4)oc23)cc1OC | 10µM* | i | -1.0%[70.6 µM] | 2.1%[88.5 µM] | ?
CCC1Oc2ccc(NC(=O)c3ccccc3)cc2CN(Cc2cc(F)cc(F)c2)C1=O (centres undefined) | ? | i | -21.8% | -17.3% | 14.1µM*
O=C(c1cc2n(n1)CC(c1ccc(Cl)cc1)OC2)N1CCN(c2ccccn2)CC1 (centres undefined) | ? | i | -28.2% | i | ?
O=C(NC1CCN(Cc2cccc(-c3ccc(F)c(F)c3)c2)CC1)c1ccc(Cl)nc1 | 25.1µM* | · | · | · | ?
Cc1nc(N2CCC(NC(=O)c3cc4ccccc4[nH]3)CC2)cc(C(F)(F)F)n1 | ? | ? | 7.94µM* | i | ?
COc1ncccc1-c1nccc2c(=O)cc(N(C)c3ccccc3)oc12 | 35.5µM* | i | -1.9%[70.6 µM] | i | ?
COc1ccc(C2Cn3cnc(-c4nc(-c5cccs5)no4)c3CO2)cc1 (centres undefined) | ? | 25.1µM* | ? | -11.3% | ?
CC1(C)[C@H]2CC[C@@H](CNC(=O)c3cncc(Br)c3)[C@@H]1C2 | ? | i | 5.3% | i | 79.4µM*
Cc1noc(-c2cccs2)c1C(=O)NCCCCc1ccccc1 | ? | i | -0.2% | 4.1% | ?
COc1cc(CNC2CCCCC2)ccc1OCC(O)CN1CCSCC1 (centres undefined) | -19.5% | i | 3.9% | i | -20.6%
COc1ccc(C[C@H](N)C(=O)N[C@H]2[C@@H](O)[C@H](n3cnc4c(N(C)C)ncnc43)O[C@@H]2CO)cc1 | · | · | · | i | ·
COc1ccc(-c2ccnc(N[C@H]3CO[C@H]4[C@@H]3OC[C@@H]4NS(=O)(=O)c3ccc(NC(C)=O)cc3)n2)cc1 | ? | i | ? | 0.1% | 39.8µM*

Screening data deposited in PubChem by National Center for Advancing Translational Sciences (NCATS).
